# In PubChem BioAssay AID1159580 (chemical genetic matrix, 2015):
# Among all 5,500 compounds or so, about 2,000 (36%) were called active. About 18% were inconclusive and are not listed. The list shows a part of the results. Unmarked numbers belong to inactive results. No stated cut-off is given here; in the data, active means normalized growth mostly below about 0.91 (no sharp cut-off); inconclusive means no clear call, values can overlap the other calls; inactive means mostly above about 0.92.
# Test: chemical genetic growth profiling, strain panel (AID 1159580);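 further: tested at 20 µM; growth read once vehicle control cultures reached saturation at 30 °C; 1 = growth at the plate median or of vehicle wells; lower values mean less growth of the strain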
# Conditions: growth OD
# [1] = S. cerevisiae deletion strains, locus YHR030C, strain SLT2, hits give low values
# [2] = S. cerevisiae deletion strains, locus YJL095W, strain BCK1, hits give low values
structure (smiles),measurement,setting,value
COc1ccc2oc(-c3ccccc3OC)cc(=O)c2c1,normalized growth,[1],0.875
same,normalized growth,"S. cerevisiae deletion strains, locus YHR079C, strain IRE1, hits give low values",0.911
same,normalized growth,[2],0.889
same,normalized growth,"S. cerevisiae deletion strains, locus YJR066W, strain TOR1, hits give low values",0.851
same,normalized growth,"S. cerevisiae deletion strains, locus YLR113W, strain HOG1, hits give low values",0.966
same,normalized growth,"S. cerevisiae deletion strains, locus YNL183C, strain NPR1, hits give low values",0.883
same,normalized growth,"S. cerevisiae deletion strains, locus YOR231W, strain MKK1, hits give low values",0.91
same,normalized growth,"S. cerevisiae deletion strains, locus YPL256C, strain CLN2, hits give low values",0.936
COc1ccc2c(=O)cc(-c3ccccc3OC)oc2c1,normalized growth,"S. cerevisiae deletion strains, locus YAL013W, strain DEP1, hits give low values",0.743 (active)
same,normalized growth,"S. cerevisiae deletion strains, locus YBR021W, strain FUR4, hits give low values",0.797 (active)
same,normalized growth,"S. cerevisiae deletion strains, locus YBR229C, strain ROT2, hits give low values",0.97
same,normalized growth,"S. cerevisiae deletion strains, locus YCL029C, strain bik1, hits give low values",0.946
same,normalized growth,"S. cerevisiae deletion strains, locus YDL035C, strain GPR1, hits give low values",0.865
same,normalized growth,"S. cerevisiae deletion strains, locus YDL074C, strain BRE1, hits give low values",0.81
same,normalized growth,"S. cerevisiae deletion strains, locus YDL101C, strain DUN1, hits give low values",0.933
same,normalized growth,"S. cerevisiae deletion strains, locus YDL185W, strain tfp1, hits give low values",0.948
same,normalized growth,"S. cerevisiae deletion strains, locus YDL192W, strain arf1, hits give low values",0.763 (active)
same,normalized growth,"S. cerevisiae deletion strains, locus YDR101C, strain arx1, hits give low values",0.883 (active)
same,normalized growth,"S. cerevisiae deletion strains, locus YDR162C, strain NBP2, hits give low values",0.843
same,normalized growth,"S. cerevisiae deletion strains, locus YDR318W, strain mcm21, hits give low values",0.866 (active)
same,normalized growth,"S. cerevisiae deletion strains, locus YDR388W, hits give low values",0.934
same,normalized growth,"S. cerevisiae deletion strains, locus YDR502C, strain sam2, hits give low values",0.85 (active)
same,normalized growth,"S. cerevisiae deletion strains, locus YER110C, hits give low values",0.939
same,normalized growth,"S. cerevisiae deletion strains, locus YER155C, strain BEM2, hits give low values",0.869 (active)
same,normalized growth,"S. cerevisiae deletion strains, locus YGL078C, strain dbp3, hits give low values",0.934
same,normalized growth,"S. cerevisiae deletion strains, locus YGL086W, strain mad1, hits give low values",0.833 (active)
same,normalized growth,"S. cerevisiae deletion strains, locus YGL248W, strain PDE1, hits give low values",0.825 (active)
same,normalized growth,"S. cerevisiae deletion strains, locus YGR078C, strain PAC10, hits give low values",0.509 (active)
same,normalized growth,"S. cerevisiae deletion strains, locus YGR135W, strain pre9, hits give low values",0.812 (active)
same,normalized growth,"S. cerevisiae deletion strains, locus YGR252W, strain gcn5, hits give low values",0.716 (active)
same,normalized growth,[1],0.539 (active)
same,normalized growth,"S. cerevisiae deletion strains, locus YHR079C, strain IRE1 (second series), hits give low values",0.941
same,normalized growth,"S. cerevisiae deletion strains, locus YHR094C, strain hxt1, hits give low values",0.961
same,normalized growth,"S. cerevisiae deletion strains, locus YHR129C, strain ARP1, hits give low values",0.849 (active)
same,normalized growth,"S. cerevisiae deletion strains, locus YHR200W, strain rpn10, hits give low values",0.895 (active)
same,normalized growth,"S. cerevisiae deletion strains, locus YIL066C, strain RNR3, hits give low values",0.819 (active)
same,normalized growth,"S. cerevisiae deletion strains, locus YIL073C, strain SPO22, hits give low values",0.806
same,normalized growth,"S. cerevisiae deletion strains, locus YIL125W, strain kgd1, hits give low values",0.938
same,normalized growth,"S. cerevisiae deletion strains, locus YIR030C, strain dcg1, hits give low values",0.905 (active)
same,normalized growth,[2],0.437 (active)
same,normalized growth,"S. cerevisiae deletion strains, locus YJL134W, strain LCB3, hits give low values",0.985
same,normalized growth,"S. cerevisiae deletion strains, locus YJL168C, strain set2, hits give low values",0.941
same,normalized growth,"S. cerevisiae deletion strains, locus YJL187C, strain SWE1 (second series), hits give low values",0.918
same,normalized growth,"S. cerevisiae deletion strains, locus YJR043C, strain POL32, hits give low values",0.778 (active)
same,normalized growth,"S. cerevisiae deletion strains, locus YKL009W, strain mrt4, hits give low values",0.947
same,normalized growth,"S. cerevisiae deletion strains, locus YKL068W, hits give low values",0.963
same,normalized growth,"S. cerevisiae deletion strains, locus YKL085W, strain MDH1 (second series), hits give low values",0.97
same,normalized growth,"S. cerevisiae deletion strains, locus YKL085W, strain MDH1, hits give low values",0.97
same,normalized growth,"S. cerevisiae deletion strains, locus YKR001C, strain vps1, hits give low values",0.709 (active)
same,normalized growth,"S. cerevisiae deletion strains, locus YLR039C, strain RIC1, hits give low values",0.642 (active)
same,normalized growth,"S. cerevisiae deletion strains, locus YLR058C, strain SHM2, hits give low values",0.949
same,normalized growth,"S. cerevisiae deletion strains, locus YLR102C, strain apc9, hits give low values",0.95
same,normalized growth,"S. cerevisiae deletion strains, locus YLR262C, strain YPT6, hits give low values",0.65
same,normalized growth,"S. cerevisiae deletion strains, locus YLR268W, strain sec22, hits give low values",0.767 (active)
same,normalized growth,"S. cerevisiae deletion strains, locus YLR330W, strain CHS5, hits give low values",0.629 (active)
same,normalized growth,"S. cerevisiae deletion strains, locus YLR342W, strain FKS1 (second series), hits give low values",0.716 (active)
same,normalized growth,"S. cerevisiae deletion strains, locus YLR371W, strain rom2, hits give low values",0.728 (active)
same,normalized growth,"S. cerevisiae deletion strains, locus YLR418C, strain cdc73, hits give low values",0.468 (active)
same,normalized growth,"S. cerevisiae deletion strains, locus YML016C, strain PPZ1, hits give low values",0.974
same,normalized growth,"S. cerevisiae deletion strains, locus YML032C, strain rad52, hits give low values",0.879 (active)
same,normalized growth,"S. cerevisiae deletion strains, locus YML124C, strain tub3, hits give low values",0.94
same,normalized growth,"S. cerevisiae deletion strains, locus YMR078C, strain ctf18, hits give low values",0.916
same,normalized growth,"S. cerevisiae deletion strains, locus YMR223W, strain ubp8, hits give low values",0.831 (active)
same,normalized growth,"S. cerevisiae deletion strains, locus YMR307W, strain GAS1, hits give low values",0.49 (active)
same,normalized growth,"S. cerevisiae deletion strains, locus YNL067W, strain RPL9B, hits give low values",0.923
same,normalized growth,"S. cerevisiae deletion strains, locus YNL128W, strain TEP1, hits give low values",0.708 (active)
same,normalized growth,"S. cerevisiae deletion strains, locus YNL233W, strain BNI4, hits give low values",0.632 (active)
same,normalized growth,"S. cerevisiae deletion strains, locus YNL250W, strain rad50, hits give low values",0.984
same,normalized growth,"S. cerevisiae deletion strains, locus YNL271C, strain bni1, hits give low values",0.939
same,normalized growth,"S. cerevisiae deletion strains, locus YNL298W, strain CLA4, hits give low values",0.912
same,normalized growth,"S. cerevisiae deletion strains, locus YNL307C, strain MCK1, hits give low values",0.526 (active)
same,normalized growth,"S. cerevisiae deletion strains, locus YNL322C, strain KRE1, hits give low values",0.969
same,normalized growth,"S. cerevisiae deletion strains, locus YNR052C, strain pop2, hits give low values",0.914 (active)
same,normalized growth,"S. cerevisiae deletion strains, locus YOL006C, strain TOP1, hits give low values",0.484 (active)
same,normalized growth,"S. cerevisiae deletion strains, locus YOL012C, strain htz1",0.811
same,normalized growth,"S. cerevisiae deletion strains, locus YOL147C, strain pex11, hits give low values",0.874 (active)
same,normalized growth,"S. cerevisiae deletion strains, locus YOR061W, strain CKA2, hits give low values",0.976
same,normalized growth,"S. cerevisiae deletion strains, locus YOR069W, strain VPS5, hits give low values",0.957
same,normalized growth,"S. cerevisiae deletion strains, locus YOR136W, strain idh2, hits give low values",0.931
same,normalized growth,"S. cerevisiae deletion strains, locus YOR144C, strain elg1, hits give low values",0.916 (active)
same,normalized growth,"S. cerevisiae deletion strains, locus YOR184W, strain ser1, hits give low values",0.671 (active)
same,normalized growth,"S. cerevisiae deletion strains, locus YOR316C, strain cot1, hits give low values",0.958
same,normalized growth,"S. cerevisiae deletion strains, locus YPL241C, strain CIN2, hits give low values",0.918 (active)
same,normalized growth,"S. cerevisiae deletion strains, locus YPR119W, strain clb2, hits give low values",0.941
same,normalized growth,"S. cerevisiae deletion strains, locus YPR141C, strain kar3, hits give low values",0.96
same,normalized growth,"S. cerevisiae deletion strains, locus YPR163C, strain tif3, hits give low values",0.748 (active)
same,normalized growth,"S. cerevisiae deletion strains, locus YPR167C, strain met16, hits give low values",0.902 (active)
same,normalized growth,"S. cerevisiae deletion strains, strain wtn01, hits give low values",0.802 (active)
same,normalized growth,"S. cerevisiae strains, strain wild type, hits give low values",0.589 (active)
